Screening results (PubChem)
The sample as a whole holds a higher share of hits than the screen did.
Lassa entry inh: blocks Lassa virus binding to or entry into cells; Lassa virus pseudotype entry inhibition, cell reporter; Potency, µM (highest dose often 37.9 µM), usual class: inhibitors; 300,000 tested, 1.2% active; AID 540256; calls by dose curve; tested in HEK293 cells; note: nearly all actives have a fitted effect of over 50% in size
AMA1-RON2 inh: disrupts binding of P. falciparum AMA1 to RON2; AlphaScreen AMA1-biotinylated RON2 peptide binding; Potency, µM (highest dose often 58.2 µM), hits mostly inhibitors; 360,000 tested, 0.2% active; active = well fitted inhibition curve with a large enough effect; inconclusive = small, poorly fitted or top-dose-only effect; inactive = no such curve, though single readings can be large or run the other way; note: nearly all actives have a fitted effect of over 45% in size
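AMA1 (3D7) with his tag at 25 nM final met compounds first, then biotinylated RON2 peptide at 25 nM; detection used donor plus acceptor beads, 10 µg/mL apiece, read by AlphaScreen after 30 min at room temperature.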
Marburg entry inh: Marburg virus entry inhibition | Marburg virus pseudotyped entry inhibition, cell reporter | Potency, µM (series often up to 37.8 µM), most hits filed as inhibitors | AID 540276 | 300,000 tested, 1.8% active; calls by dose curve; tested in HEK293 cells
Shiga inhibitor: Shiga toxin inhibition | Vero cells, Shiga toxin protein synthesis inhibition reporter | inhibition, % at 38.7 µM | 290,000 tested, 9.2% active; in the data active = inhibition mostly above about 28%, no sharp cut-off; inactive = mostly below about 43%
Cycloheximide cs: affects cycloheximide protein synthesis inhibition readout, counter-screen. cell reporter, cycloheximide protein synthesis inhibition counterscreen. max response, %. 300,000 tested, 12% active. AID 2314; in the data active = max response mostly above about 13%, no sharp cut-off; inactive = mostly below about 14%; note: read at 38.3 µM for the half of the compounds with a filed dose
Hits are given with their value; . = inactive; ? = inconclusive; / = no result given; [ ] = remark or other dose.

SMILES | Lassa entry inh | AMA1-RON2 inh | Marburg entry inh | Shiga inhibitor | Cycloheximide cs
Nc1c(Cl)ncnc1N/N=C/c1ccc(O)cc1 | / | . | . | 47.1 | 25.6
O=S1(=O)NCC23CCC(CC21)O3 (stereo not given) | / | / | / | . | .
Fc1cccc(/C=N/Nc2nccnc2Cl)c1 | / | . | / | 97.9 | 48.5
CC(=O)N1c2ccc(C)cc2C(c2ccccc2)CC1C (stereo not given) | ? | . | 6.3µM | . | .
CCOC(=O)Cn1nnnc1CN(Cc1cccs1)Cc1cc2cc(C)ccc2[nH]c1=O | . | . | . | . | .
CC(=O)c1cnc2nc(SCc3ccccc3C)nn2c1C | . | . | ? | . | 18.2
CCOc1ccc(CC(=O)Nc2c(C(=O)c3ccccc3)oc3ccc(OC)cc23)cc1OCC | . | / | . | / | /
Cc1cc(C(=O)Nc2sc(C)c(-c3ccc(F)cc3)c2C(N)=O)no1 | ? | . | ? | 84 | 62
CCCCNC(=O)C(NC(=O)c1cccs1)C(=O)c1ccccc1 (stereo not given) | / | . | / | / | /
Cc1cc(=O)[nH]c2n[nH]c(-c3ccccc3)c12 | ? | . | . | . | 14.6
Cc1ccccc1C(OCCN(C(C)C)C(C)C)c1ccccc1 (stereo not given) | 4µM | .[11.6 µM] | ? | . | .
CNCCc1ccc(O)c(O)c1 | ? | 7.1µM | ? | / | /
CC(=O)c1ccc(Oc2ccc(C(=O)c3ccc(C)c(C)c3)cc2[N+](=O)[O-])cc1 | 1.5µM | . | ? | . | .
CCCn1c(SCC(=O)Nc2cccnc2Cl)n[nH]c1=O | / | . | / | / | /
CSc1ccc(/C=C/c2cc(=O)c3ccccc3[nH]2)cc1 | . | . | ? | 74 | 15
O=C(Nc1ncc(Cc2cccc(Cl)c2)s1)C1CCCO1 (stereo not given) | ? | . | ? | 116 | 69
COc1ccccc1C1/C(=C(\O)c2ccc3c(c2)OCCO3)C(=O)C(=O)N1Cc1cccnc1 (stereo not given) | / | . | / | . | .
CSC(=S)N/N=C/c1ccccc1 | . | . | . | 27 | 25
N#C/C(=C/c1ccccc1Cl)c1nc(-c2cc3ccccc3oc2=O)cs1 | . | / | / | / | /
COc1cc(SC)ccc1C(=O)NCCOc1ccc(F)cc1 | ? | . | . | 74 | 45
CCOC(=O)Cn1nnnc1C(CC)N(Cc1cccs1)Cc1cc2ccc(OC)cc2[nH]c1=O (stereo not given) | . | . | ? | . | 8.5
N#Cc1nc(-c2ccccc2F)oc1N1CCCCC1 | / | . | / | . | .
O=C(OCc1ccccc1)N(CCF)c1cn(Cc2ccccc2)c(=O)n(Cc2ccccc2)c1=O | ? | . | ? | / | /
CC(=O)NC(=S)Nc1ccc(NC(=S)NC(=O)/C=C/c2ccco2)cc1 | ? | . | . | . | .
Cc1cc(C)c(C)c(OCC(=O)O/N=C(\N)c2cccnc2)c1 | / | . | / | . | .
SMILES | Lassa entry inh | AMA1-RON2 inh | Marburg entry inh | Shiga inhibitor | Cycloheximide cs
Cc1nc2cc(O)ccc2n1C | . | . | . | . | .
CC(C)(C)C(=O)COC(=O)c1cc2ccccc2cc1O | . | . | . | . | 25
Cc1ccc(NC(=O)Cc2nc(CSc3nnc(-c4ccc5c(c4)OCO5)o3)cs2)cc1 | . | . | . | 98 | .
CCOC(=O)c1[nH]c2ccc(C)cc2c1N | ? | . | . | 61 | 27
COc1ccccc1NC(=O)C(=O)N/N=C(\C)CC(=O)Nc1ccc(OCc2ccccc2)cc1 | . | . | . | . | .
C/C(CC(=O)Nc1ccc(C)c(Cl)c1)=N\NC(=O)Cc1cccs1 | . | . | . | . | 17.1
COc1cccc(C=NNC(=O)C2CC2)c1 | . | . | ? | / | /
CC(=O)OC[C@H]1O[C@@H](ON=C2C[C@@H](O)[C@@H](O)[C@@H]3[C@H]4C(=O)N(Cc5ccccc5)C(=O)[C@@H]4CC[C@@H]23)[C@H](OC(C)=O)[C@@H](OC(C)=O)[C@H]1OC(C)=O | ? | / | . | / | /
Cc1cccc(C(=O)OCCN2CCOCC2)c1 | . | . | . | 41.1 | 25.8
CCN1C(=O)/C(=C/N2CC(C)CC(C)C2)SC1=S (stereo not given) | . | . | . | . | .
O=C(NCc1ccco1)c1ccc(Cl)c(S(=O)(=O)N2CCc3ccccc32)c1 | ? | . | ? | . | 17
COc1ccc(C2=Nc3ccccc3N(C(=O)c3ccc(C)cc3)C2C(=O)Nc2c(C)cccc2C)cc1 (stereo not given) | / | . | / | / | /
COc1ccc(-n2ncc3c(NCc4ccc5c(c4)OCO5)ncnc32)cc1 | . | . | . | 27 | 25
CCOc1ccc(-c2nnc(NC(=O)Cc3ccc(OC)cc3)o2)cc1 | / | . | . | . | .
CCCOc1ccc(C2=NNC(c3cccs3)=Nc3ccc(OC)cc32)cc1 | . | . | ? | 98 | 57
COc1cc2c(cc1NC(=O)/C=C/c1cc(OC)c(OC)c(OC)c1)oc1ccccc12 | ? | . | 8.9µM | . | .
Cn1c2ccccc2c2ncn(CCC3=CCCCC3)c(=O)c21 | . | . | ? | . | 17
CCOc1cc(C(=O)NCc2nc(-c3cccc(C)c3)no2)cc(OCC)c1OCC | . | / | ? | / | /
